# Results taken from publication PMC7862700, “An all-to-all approach to the identification of sequence-specific readers for epigenetic DNA modifications on cytosine”.
# Assays:
# Test in all cases: DAPPL (digital affinity profiling via proximity ligation, sequencing); 10 mM Tris-HCl pH 7.5, 50 mM NaCl, 1 mM DTT, 4% glycerol, room temperature, 30 min; GST-TFs on glutathione beads, 16-mer random dsDNA library, 0.1% formaldehyde crosslink after washing; high values mean tight binding
# Conditions in all cases: protein: recombinant; tags: N-terminal GST; dsDNA, one strand shown
# [1] = molecular target: T1, FLI1 (Homo sapiens, UniProt Q01543 1-452)
# T1 sequence: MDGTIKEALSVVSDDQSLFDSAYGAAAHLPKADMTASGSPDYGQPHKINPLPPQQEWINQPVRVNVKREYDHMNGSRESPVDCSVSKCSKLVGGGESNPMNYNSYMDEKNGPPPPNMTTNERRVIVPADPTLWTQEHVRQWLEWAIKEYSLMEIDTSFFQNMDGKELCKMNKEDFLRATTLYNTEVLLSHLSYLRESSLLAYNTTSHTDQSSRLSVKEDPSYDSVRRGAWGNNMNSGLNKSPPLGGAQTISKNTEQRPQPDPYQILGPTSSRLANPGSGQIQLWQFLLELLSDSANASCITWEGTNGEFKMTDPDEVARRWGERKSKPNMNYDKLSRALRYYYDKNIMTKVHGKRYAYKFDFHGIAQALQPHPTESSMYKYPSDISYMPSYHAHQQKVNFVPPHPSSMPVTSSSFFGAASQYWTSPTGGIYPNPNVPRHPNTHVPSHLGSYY
# Procedure, shortened: (§1)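 Human transcription factors carrying a GST fusion were produced in yeast, bound to glutathione beads, tagged with DNA barcodes and pooled together with a tag-only sample. Each pool was held with 200 nmole of a random double-stranded 16-mer DNA library in Tris/NaCl/DTT/glycerol buffer for 30 min at room temperature, then washed, crosslinked in 0.1% formaldehyde, proximity-ligated with BsaI/T4 ligase (1 h, 37 °C), PCR-amplified and sequenced on an Illumina NextSeq500. Binding signal is the read frequency of each hexamer for a given factor divided by its frequency in the tag-only sample.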
# [2] = molecular target: T2, ELK1 (Homo sapiens, UniProt P19419 1-428)
# T2 sequence: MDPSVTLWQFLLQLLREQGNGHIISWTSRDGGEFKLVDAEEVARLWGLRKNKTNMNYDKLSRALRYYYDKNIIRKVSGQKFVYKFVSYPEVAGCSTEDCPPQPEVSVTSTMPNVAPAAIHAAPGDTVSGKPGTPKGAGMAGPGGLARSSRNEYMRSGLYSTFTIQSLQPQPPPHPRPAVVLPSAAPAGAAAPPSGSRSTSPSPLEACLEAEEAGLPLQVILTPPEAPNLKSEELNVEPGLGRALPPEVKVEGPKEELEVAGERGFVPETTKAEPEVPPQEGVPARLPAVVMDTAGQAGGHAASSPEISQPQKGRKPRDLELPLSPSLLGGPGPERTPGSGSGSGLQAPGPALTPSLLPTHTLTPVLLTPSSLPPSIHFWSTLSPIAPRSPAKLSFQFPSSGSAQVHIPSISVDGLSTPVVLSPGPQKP
# Procedure, shortened: as §1
# [3] = molecular target: T3, GABPA (Homo sapiens, UniProt Q06546 1-454)
# T3 sequence: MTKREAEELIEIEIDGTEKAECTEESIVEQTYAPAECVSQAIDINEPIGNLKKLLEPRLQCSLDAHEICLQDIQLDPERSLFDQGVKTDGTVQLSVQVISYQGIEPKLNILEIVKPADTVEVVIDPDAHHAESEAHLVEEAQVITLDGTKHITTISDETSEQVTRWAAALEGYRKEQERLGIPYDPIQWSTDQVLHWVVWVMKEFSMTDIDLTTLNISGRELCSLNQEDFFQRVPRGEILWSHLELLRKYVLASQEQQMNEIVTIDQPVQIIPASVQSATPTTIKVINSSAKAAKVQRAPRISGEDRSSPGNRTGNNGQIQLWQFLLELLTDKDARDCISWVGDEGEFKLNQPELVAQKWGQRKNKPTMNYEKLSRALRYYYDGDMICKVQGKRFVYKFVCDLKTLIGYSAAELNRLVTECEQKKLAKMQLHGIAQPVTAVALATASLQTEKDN
# Procedure, shortened: as §1
# [4] = molecular target: T4, ERG (Homo sapiens, UniProt P11308 1-479)
# T4 sequence: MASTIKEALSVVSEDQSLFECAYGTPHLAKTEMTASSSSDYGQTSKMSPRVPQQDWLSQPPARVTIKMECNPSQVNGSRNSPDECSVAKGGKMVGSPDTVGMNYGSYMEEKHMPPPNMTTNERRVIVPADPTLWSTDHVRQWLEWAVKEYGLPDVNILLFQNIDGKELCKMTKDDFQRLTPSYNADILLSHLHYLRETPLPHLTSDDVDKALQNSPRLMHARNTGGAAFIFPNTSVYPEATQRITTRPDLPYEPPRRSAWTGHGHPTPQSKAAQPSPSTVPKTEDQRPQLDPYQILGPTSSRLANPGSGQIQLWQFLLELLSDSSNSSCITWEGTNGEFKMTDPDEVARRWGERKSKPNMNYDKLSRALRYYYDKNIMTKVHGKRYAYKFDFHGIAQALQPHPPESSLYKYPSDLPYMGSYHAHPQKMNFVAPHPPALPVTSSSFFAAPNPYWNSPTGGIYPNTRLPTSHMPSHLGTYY
# Procedure, shortened: as §1
# [5] = molecular target: ELF1 (Homo sapiens, UniProt P32519 1-619)
# Procedure, shortened: as §1
# [6] = molecular target: T5, EHF (Homo sapiens, UniProt Q9NZC4 1-300)
# T5 sequence: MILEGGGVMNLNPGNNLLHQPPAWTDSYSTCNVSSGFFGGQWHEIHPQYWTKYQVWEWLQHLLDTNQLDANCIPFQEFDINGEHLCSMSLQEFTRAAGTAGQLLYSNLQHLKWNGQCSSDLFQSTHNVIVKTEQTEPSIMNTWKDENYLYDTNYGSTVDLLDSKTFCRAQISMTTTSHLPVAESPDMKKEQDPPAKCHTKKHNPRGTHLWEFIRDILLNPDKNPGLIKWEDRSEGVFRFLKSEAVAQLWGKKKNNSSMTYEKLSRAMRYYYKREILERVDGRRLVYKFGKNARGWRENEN
# Procedure, shortened: as §1
# [7] = molecular target: SPI1 (Homo sapiens, UniProt P17947 1-270)
# Procedure, shortened: as §1
# [8] = molecular target: SPIB (Homo sapiens, UniProt Q01892 1-262)
# Procedure, shortened: as §1
# [9] = molecular target: T6, ELK3 (Homo sapiens, UniProt P41970 1-407)
# T6 sequence: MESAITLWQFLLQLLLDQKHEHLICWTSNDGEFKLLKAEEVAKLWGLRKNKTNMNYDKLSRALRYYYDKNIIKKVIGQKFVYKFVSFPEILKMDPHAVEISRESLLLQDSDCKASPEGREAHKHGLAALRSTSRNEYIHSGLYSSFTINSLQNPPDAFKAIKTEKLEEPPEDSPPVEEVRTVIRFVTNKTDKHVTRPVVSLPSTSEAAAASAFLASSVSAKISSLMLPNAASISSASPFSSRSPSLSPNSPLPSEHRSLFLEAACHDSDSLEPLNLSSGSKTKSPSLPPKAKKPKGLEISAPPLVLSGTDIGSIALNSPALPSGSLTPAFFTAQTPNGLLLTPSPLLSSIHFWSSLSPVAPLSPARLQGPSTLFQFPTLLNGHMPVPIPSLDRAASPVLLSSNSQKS
# Procedure, shortened: as §1
# ELF1, sequence (P32519 whole entry): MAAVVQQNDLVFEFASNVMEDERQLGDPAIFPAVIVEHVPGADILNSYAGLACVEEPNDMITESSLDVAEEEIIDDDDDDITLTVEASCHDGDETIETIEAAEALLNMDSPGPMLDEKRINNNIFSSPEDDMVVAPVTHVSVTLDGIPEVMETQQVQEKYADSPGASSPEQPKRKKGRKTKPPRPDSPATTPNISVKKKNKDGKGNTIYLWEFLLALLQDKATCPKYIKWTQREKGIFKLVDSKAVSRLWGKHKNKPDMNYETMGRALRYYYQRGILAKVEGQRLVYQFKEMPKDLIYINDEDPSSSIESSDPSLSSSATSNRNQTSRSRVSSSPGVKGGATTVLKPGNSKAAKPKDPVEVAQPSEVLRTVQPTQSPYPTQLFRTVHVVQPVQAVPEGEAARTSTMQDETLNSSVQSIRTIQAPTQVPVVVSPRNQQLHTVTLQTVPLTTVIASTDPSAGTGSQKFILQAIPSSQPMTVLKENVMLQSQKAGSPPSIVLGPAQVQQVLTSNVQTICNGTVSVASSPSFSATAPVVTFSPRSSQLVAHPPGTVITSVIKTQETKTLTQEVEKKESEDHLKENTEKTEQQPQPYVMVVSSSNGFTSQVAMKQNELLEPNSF
# SPIB, sequence (Q01892 whole entry): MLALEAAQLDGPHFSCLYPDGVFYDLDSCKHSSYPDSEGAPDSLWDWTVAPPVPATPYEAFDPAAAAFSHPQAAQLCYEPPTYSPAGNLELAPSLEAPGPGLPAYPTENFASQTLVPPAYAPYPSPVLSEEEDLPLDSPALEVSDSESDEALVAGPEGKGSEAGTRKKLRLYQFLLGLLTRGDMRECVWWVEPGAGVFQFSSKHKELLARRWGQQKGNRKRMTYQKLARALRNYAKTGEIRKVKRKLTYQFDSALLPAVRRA
sequence,measurement,setting,value
CTCAGA,binding signal,[1],"1.07 fold enrichment (6-mer frequency, TF over GST control)"
same,binding signal,[2],"1.12 fold enrichment (6-mer frequency, TF over GST control)"
same,binding signal,[3],"1.13 fold enrichment (6-mer frequency, TF over GST control)"
same,binding signal,[4],"1.1 fold enrichment (6-mer frequency, TF over GST control)"
same,binding signal,[5],"1.14 fold enrichment (6-mer frequency, TF over GST control)"
same,binding signal,[6],"1.1 fold enrichment (6-mer frequency, TF over GST control)"
same,binding signal,[7],"1.04 fold enrichment (6-mer frequency, TF over GST control)"
same,binding signal,[8],"1.01 fold enrichment (6-mer frequency, TF over GST control)"
same,binding signal,[9],"1.02 fold enrichment (6-mer frequency, TF over GST control)"
